Source: PMC12864922, “TDP-43 directly inhibits mRNA accumulation in neurites through modulation of mRNA stability”
Whole data set: some 9,900 sequences, median “r (bound/input frequency ratio)” near 0.7, cut for the highest 2% near 6.5. The full list was thinned out, with the highest values kept by preference.

B1: ENSMUSG00000028439.112|Fam219a|120:124 (ssRNA)
RNA: GGGAGUUCUACAGUCCGACGAUCGCUUCGAUAUCCGCAUGCUACAAAGGGAUACUGUCUCUCCAUUAGAUAACUCCUUCCACUGUCUCCCUCCCCCGCUUUCUUACUUUCUGAGGGUUGGGAAGGUAAGAUGGGCCUUAGAGAGAAGCCAGGUUUGGGGAUGCAUACACCUGUUCUCACCGGUCUCUAACCAGUGCAUCUGUCUCUCUGCCUCAUCCCCACACCGCCCUGCCACCCCCAGUCUUCUGUCUAUUGGUUCCAGGCUGGAAGCAAGAGAUAAGGCUGGCCUCCUGUGCCCCAUUGCCUCUUGCGGUCGCACUAGUGUGGAAUUCUCGGGUGUCAAGG
B2: ENSMUSG00000031028.669|Tub (ssRNA)
RNA: GGGAGUUCUACAGUCCGACGAUCGCUUCGAUAUCCGCAUGCUAAUUUCUCUAGCUGAGAGCACACUUAGCCAGUUUUCACGCCUAGAACAUAUAUGUCGAUUUGCACAUGAUUGUCUUUUCCUAUUUUGGAGUGGUCAGACAUUUUAUUUUUGUUCAAAAUUAUCUGGAGUUUUAGACAAACUUGCAAAACUGUGCUUUUAUUAAGUGACUUUUUGAAUAAACUUUUUGGUAUUCUGAAGCAAAUGUAUUUAUUUAUUGGUAUGUGCAAUGACAAACUUGGUAUUUUCCCAUAAUGACAUUAUCUCUUGCGGUCGCACUAGUGUGGAAUUCUCGGGUGUCAAGG
B3: ENSMUSG00000061578.833|Ksr2 (ssRNA)
RNA: GGGAGUUCUACAGUCCGACGAUCGCUUCGAUAUCCGCAUGCUACUCACAGUUUCAAAGGGCUCAGUCCAUAGCUGCCUGACUCUGUGUUUCUAGGCCUUUCUUGAGGCAAGUGUUCAUCAUGAUAGUGUGAGGGUGAGGAGGAGUUUCUUCAUGGCAAACAGGAAGCAAAGAGCAAUACAGGAAAAGGUCAGGGGUGAGAUGUGUCAUUGCCACUUCCUCCAGCUAGGACCUUUGAGCAUCACAUUGUGAAGCCAUCCAGGGACUUGGGGGUUAGGUCAGAGGUAUCAAUACAUCUCCGGAAACUCUUGCGGUCGCACUAGUGUGGAAUUCUCGGGUGUCAAGG
B4: ENSMUSG00000061578.1472|Ksr2 (ssRNA)
RNA: GGGAGUUCUACAGUCCGACGAUCGCUUCGAUAUCCGCAUGCUAGAUAGGUAUGUGAAUAAAUGGAUGGAUGGAUGGAUUGAUUUGUGAAUGAAUGGAUGAAUGGAUGGGUAGGUGGGUGGAUGCAUAGGCAAGUAGAUGAAUGAAUAUGUGGGUAGAAGGGUGAGUGGGUGGAUGAAUGGAUGGAUAGGUUGGUAGGUUAAUGUAUUCGUGGAUGGGUGAAUGGAUGGAUGGAUAGAUAGAUGGGAAGGUGGAUGGACAGAUGGAUGGAUGGAUAGAUAGAUGGACAGGUGGUUGGUGGAUAACUCUUGCGGUCGCACUAGUGUGGAAUUCUCGGGUGUCAAGG
B5: ENSMUSG00000061578.1470|Ksr2 (ssRNA)
RNA: GGGAGUUCUACAGUCCGACGAUCGCUUCGAUAUCCGCAUGCUAGGUGAAUGGAUGGAUAGGUAUGUGAAUAAAUGGAUGGAUGGAUGGAUUGAUUUGUGAAUGAAUGGAUGAAUGGAUGGGUAGGUGGGUGGAUGCAUAGGCAAGUAGAUGAAUGAAUAUGUGGGUAGAAGGGUGAGUGGGUGGAUGAAUGGAUGGAUAGGUUGGUAGGUUAAUGUAUUCGUGGAUGGGUGAAUGGAUGGAUGGAUAGAUAGAUGGGAAGGUGGAUGGACAGAUGGAUGGAUGGAUAGAUAGAUGGACAGGUGCUCUUGCGGUCGCACUAGUGUGGAAUUCUCGGGUGUCAAGG
B6: ENSMUSG00000061578.1458|Ksr2 (ssRNA)
RNA: GGGAGUUCUACAGUCCGACGAUCGCUUCGAUAUCCGCAUGCUAGAAUGAAUGGAUGAUGGAUGAAUGGAUGGGUAGGUGGGUAGAUAGGUAUAUGAAUGAAUGGAUGAAUGGAUGGGUGAAUGGAUGGAUAGGUAUGUGAAUAAAUGGAUGGAUGGAUGGAUUGAUUUGUGAAUGAAUGGAUGAAUGGAUGGGUAGGUGGGUGGAUGCAUAGGCAAGUAGAUGAAUGAAUAUGUGGGUAGAAGGGUGAGUGGGUGGAUGAAUGGAUGGAUAGGUUGGUAGGUUAAUGUAUUCGUGGAUGGGUGCUCUUGCGGUCGCACUAGUGUGGAAUUCUCGGGUGUCAAGG
B7: ENSMUSG00000061578.1468|Ksr2 (ssRNA)
RNA: GGGAGUUCUACAGUCCGACGAUCGCUUCGAUAUCCGCAUGCUAGAUGAAUGGAUGGGUGAAUGGAUGGAUAGGUAUGUGAAUAAAUGGAUGGAUGGAUGGAUUGAUUUGUGAAUGAAUGGAUGAAUGGAUGGGUAGGUGGGUGGAUGCAUAGGCAAGUAGAUGAAUGAAUAUGUGGGUAGAAGGGUGAGUGGGUGGAUGAAUGGAUGGAUAGGUUGGUAGGUUAAUGUAUUCGUGGAUGGGUGAAUGGAUGGAUGGAUAGAUAGAUGGGAAGGUGGAUGGACAGAUGGAUGGAUGGAUAGAUACUCUUGCGGUCGCACUAGUGUGGAAUUCUCGGGUGUCAAGG

Each binder was assayed against TDP-43 (Homo sapiens, UniProt Q13148 1-414) (assay: RNA Bind-n-Seq with designed 260-mer pool; 25 mM Tris-HCl, 150 mM KCl, 3 mM MgCl2, BSA (printed 500 mg/mL), 20 units/mL SUPERase IN; pH not stated; 500 nM RNA pool, 1 h, 4 C; TDP-43 5, 50, 500 nM; high values mean tight binding). Conditions: protein: recombinant; tags: SBP (GST cleaved off with PreScission; pGEX-GST-SBP).
Chain of TDP-43 (Q13148 whole entry): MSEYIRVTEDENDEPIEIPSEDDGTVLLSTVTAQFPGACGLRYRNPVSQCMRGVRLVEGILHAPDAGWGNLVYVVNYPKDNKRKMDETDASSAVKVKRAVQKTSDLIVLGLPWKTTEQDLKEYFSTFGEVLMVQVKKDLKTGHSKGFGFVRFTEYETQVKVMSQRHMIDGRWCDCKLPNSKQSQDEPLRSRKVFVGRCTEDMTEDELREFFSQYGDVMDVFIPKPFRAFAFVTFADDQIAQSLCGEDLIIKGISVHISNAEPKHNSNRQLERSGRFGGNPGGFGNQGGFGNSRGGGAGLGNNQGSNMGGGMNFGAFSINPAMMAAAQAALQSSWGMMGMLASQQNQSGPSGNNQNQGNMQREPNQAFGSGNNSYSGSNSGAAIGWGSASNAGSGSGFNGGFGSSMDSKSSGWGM
How it was run: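 In 25 mM Tris-HCl, 150 mM KCl, 3 mM MgCl2, BSA and SUPERase IN, 500 nM of an in vitro-transcribed 260-nt 3′ UTR oligo pool was incubated for 1 h at 4 °C with SBP-tagged TDP-43 (5, 50 or 500 nM) captured on streptavidin beads. RNA remaining after washes was biotin-eluted, reverse transcribed, PCR-amplified and sequenced. Binding, R, is the bound-sample abundance of each oligo, normalized to mapped reads, divided by its abundance in input. Each duplicate used a separate, independent protein batch.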

Going from B1 to B2, the binding signal falls from 0.515 R (bound/input frequency ratio) to 0.0963 R (bound/input frequency ratio).

First: B3
Second: B4
The binding signal of the first is lower: 1.23 R (bound/input frequency ratio) for the first, 5.09 R (bound/input frequency ratio) for the second.

Compared with B5, B6 is lower in binding signal: 5.59 R (bound/input frequency ratio) for the first, 4.62 R (bound/input frequency ratio) for the second.

In the case of B7, the binding signal is reported as 14.4 R (bound/input frequency ratio).
